Only some compounds are listed: those with a hit (about 7.6% of all), similar ones and a draw of the others.
hERG WT inh = KCNH2 (human, wildtype) channel inhibition; 340,000 compounds, 0.37% hits; U2OS, BacMam KCNH2, thallium flux FluxOr; hits give low values; Q12809; activity change, % at 1.84 µM;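 active = maximum activity change below -70%; inconclusive = maximum activity change between -70% and -50%; inactive = maximum activity change above -50%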; also: % is scaled to controls: 0 for no effect and ±100 for the full control effect
Target sequence (Q12809 whole entry, looked up): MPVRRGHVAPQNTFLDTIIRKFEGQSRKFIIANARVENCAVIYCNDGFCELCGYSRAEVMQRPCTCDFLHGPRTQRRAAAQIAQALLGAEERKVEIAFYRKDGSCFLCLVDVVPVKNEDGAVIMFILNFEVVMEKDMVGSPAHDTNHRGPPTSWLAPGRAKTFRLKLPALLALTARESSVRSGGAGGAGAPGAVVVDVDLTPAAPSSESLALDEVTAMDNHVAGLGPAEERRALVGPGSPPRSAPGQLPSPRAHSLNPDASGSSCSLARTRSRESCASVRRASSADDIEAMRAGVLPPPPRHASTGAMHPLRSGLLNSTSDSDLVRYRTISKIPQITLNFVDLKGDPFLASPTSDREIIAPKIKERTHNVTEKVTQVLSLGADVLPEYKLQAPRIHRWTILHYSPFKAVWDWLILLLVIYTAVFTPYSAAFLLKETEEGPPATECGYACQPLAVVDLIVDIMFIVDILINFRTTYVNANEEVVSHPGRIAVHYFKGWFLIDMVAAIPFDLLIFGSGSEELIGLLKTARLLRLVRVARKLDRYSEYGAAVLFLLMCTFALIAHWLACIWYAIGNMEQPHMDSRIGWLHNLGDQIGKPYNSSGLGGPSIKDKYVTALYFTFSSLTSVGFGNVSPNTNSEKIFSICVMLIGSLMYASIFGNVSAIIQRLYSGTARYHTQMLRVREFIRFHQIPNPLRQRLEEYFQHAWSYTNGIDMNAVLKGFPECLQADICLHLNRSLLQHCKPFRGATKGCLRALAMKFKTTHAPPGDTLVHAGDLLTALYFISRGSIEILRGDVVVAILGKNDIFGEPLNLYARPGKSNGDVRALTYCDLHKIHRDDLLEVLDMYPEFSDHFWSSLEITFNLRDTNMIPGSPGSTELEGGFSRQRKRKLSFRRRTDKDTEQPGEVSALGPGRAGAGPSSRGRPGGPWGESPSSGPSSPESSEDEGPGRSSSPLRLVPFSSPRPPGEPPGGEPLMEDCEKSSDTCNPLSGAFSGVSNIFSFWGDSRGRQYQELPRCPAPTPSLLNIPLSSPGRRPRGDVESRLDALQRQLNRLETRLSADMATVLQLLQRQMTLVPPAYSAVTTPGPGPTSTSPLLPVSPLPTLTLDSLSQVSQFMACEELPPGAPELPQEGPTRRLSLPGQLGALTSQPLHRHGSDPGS
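U2OS cells transduced with wild-type KCNH2 virus are loaded with FluxOr dye for 45 min, and thallium flux is measured in kinetic reads before and after stimulation buffer. Rate constants are normalized to DMSO controls.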
SW480 rerep = DNA re-replication induction in SW480 cells | Potency, µM (series often up to 46.1 µM), for inactives: at the top dose re-replication activation, hits mostly activators | AID 624297 | 340,000 compounds, 1.8% hits | SW480 DNA re-replication, Hoechst DNA content imaging, 48 h; also: potency is read from the fitted curve at half-maximal effect; % of control where 0% means no effect; nearly all actives have a fitted effect of over 55% in size
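Compounds, transferred as 23 nL by pin tool, were incubated with cells for 48 hr; DNA content per nucleus was then quantified by Hoechst staining and fluorescence plate imaging.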
KCNH2 3.1 inh = inhibitors of human KCNH2 3.1 potassium channel isoform. 340,000 compounds, 0.95% hits. activity change, % (tested at about 1.8 µM). U2OS KCNH2 3.1, thallium flux FluxOr; hits give low values. AID 720553;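 active = maximum activity change below -70%; inconclusive = maximum activity change from -70% to -50%; inactive = maximum activity change above -50%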;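 also: thallium influx rate constant from kinetic fluorescence after stimulation buffer; % is scaled to controls: 0 for no effect and ±100 for the full control effect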
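Thallium flux read-out: FluxOr dye with Red40 quencher in HBSS/HEPES, 45 min at RT. Rate constants from kinetic reads were normalized to positive and negative DMSO controls. Cells: U2OS virally expressing the 3.1 isoform.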
KB-V1 MDR tox = kills drug-selected multidrug resistant KB-V1 cells; KB-V1 MDR cells viability, CellTiter-Glo, 72 h; Potency, µM (top dose mostly 46.1 µM), most hits filed as cytotoxic; 400,000 compounds, 3.4% hits; also: potency is read from the fitted curve at half-maximal effect; % is scaled to controls: 0 for no effect and ±100 for the full control effect; nearly all actives have a fitted effect of over 60% in size
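Potencies derive from concentration-effect curves fitted to normalized luminescence (CellTiter-Glo) of KB-V1 cells treated for 72 h at 37 degrees C in phenol-red-free DMEM containing 10% FBS.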
KB-3-1 tox = KB-3-1 parental cell cytotoxicity; Potency, µM (highest dose often 46.1 µM), usual class: cytotoxic; 400,000 compounds, 1.4% hits; KB-3-1 viability, CellTiter-Glo ATP luminescence, 72 h; also: potency is read from the fitted curve at half-maximal effect; % is scaled to controls: 0 for no effect and ±100 for the full control effect; nearly all actives have a fitted effect of over 60% in size
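72 h, 37 °C compound treatment of KB-3-1 parental cells; CellTiter-Glo added, 10 min, luminescence read. Data corrected against DMSO-only plates and normalized before curve fitting.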
MCF10A rereplic = DNA re-replication induction in MCF 10a cells. MCF 10A DNA re-replication, Hoechst nuclear intensity, 48 h. Potency, µM (top dose mostly 46.1 µM), for the others: at the top dose activity, positive = re-replication, usual class: activators. 350,000 compounds, 2.9% hits; also: potency is read from the fitted curve at half-maximal effect; % of control where 0% means no effect; nearly all actives have a fitted effect of over 50% in size
An asterisk follows results filed as active; [ ] = remark or other dose. Unless noted, calls follow the shape of the dose curve; as a rule, active = well fitted curve in the direction sought with a large enough effect; inconclusive = small, poorly fitted or top-dose-only effect, or another doubt; inactive = no such curve, though single readings can be large; an effect the other way counts as inactive or inconclusive.

For CN1CCN(c2ccc(CNC(=O)c3cc4ccccc4o3)cc2)CC1 the results were hERG WT inh 9, SW480 rerep -5%, KCNH2 3.1 inh 9, KB-V1 MDR tox inactive, KB-3-1 tox inactive and MCF10A rereplic 23µM*.
Fc1ccc(-c2cn(-c3ccccc3)c3[n+]2CCS3)cc1 was read as hERG WT inh -1, SW480 rerep -5%, KCNH2 3.1 inh 1, KB-V1 MDR tox inactive, KB-3-1 tox inconclusive and MCF10A rereplic 4%.
CCOC(=O)[C@]12CCCC=C1N(Cc1ccc(Cl)cc1Cl)C(=O)[C@H](CC(=O)NCc1cccc(C(F)(F)F)c1)C2 was read as KB-V1 MDR tox 16µM* and KB-3-1 tox inconclusive.
`Cc1cnc(/C=C/c2ccc(N(C)C)cc2)cn1` gave KB-V1 MDR tox inactive and KB-3-1 tox inactive.
`COc1ccc(C(=O)Nc2ccc3ccccc3c2)c(OC)c1` gave hERG WT inh 7, SW480 rerep 1%, KCNH2 3.1 inh -2, KB-V1 MDR tox 18µM*, KB-3-1 tox inconclusive and MCF10A rereplic inconclusive.
COc1ccc(Cl)cc1NC(=O)CCNS(=O)(=O)c1cccc2nonc12 was read as hERG WT inh 2, SW480 rerep -14%, KCNH2 3.1 inh 0, KB-V1 MDR tox inconclusive, KB-3-1 tox inactive and MCF10A rereplic -25%.
`COCCCn1c(SCC(=O)NC2CCCCC2)nnc1-c1ccco1` gave hERG WT inh -11, SW480 rerep -18%, KCNH2 3.1 inh -2, KB-V1 MDR tox inactive, KB-3-1 tox inactive and MCF10A rereplic -32%.
Cc1ccc(C(=O)N/N=C/c2cn(Cc3ccccc3)c3ccccc23)cn1 was read as hERG WT inh 15, SW480 rerep inconclusive, KCNH2 3.1 inh 1, KB-V1 MDR tox inconclusive, KB-3-1 tox 16µM* and MCF10A rereplic inconclusive.
Screening CC(C)(C)c1ccc(C(=O)NCC(=O)NCc2ccccn2)cc1 returned hERG WT inh 6, SW480 rerep 7%, KCNH2 3.1 inh 5, KB-V1 MDR tox inactive, KB-3-1 tox inactive and MCF10A rereplic -2%.
Screening COc1ccc(-c2csc(N(CCCN(C)C)C(=O)c3cccs3)n2)cc1 returned hERG WT inh 27, SW480 rerep 16%, KCNH2 3.1 inh -43, KB-V1 MDR tox 7.3µM*, KB-3-1 tox inactive and MCF10A rereplic 14%.
COc1cc(Cl)c(CNC[C@H]2O[C@@H](n3cnc4c(=O)[nH]c(N)nc43)[C@H](O)[C@@H]2O)c(Cl)c1O was read as KB-V1 MDR tox inactive and KB-3-1 tox inactive.
`O=C(CCCc1ccccc1)Nc1ccnn1C1CCN(Cc2ccc(Cl)cc2)CC1` gave hERG WT inh -18, SW480 rerep inconclusive, KCNH2 3.1 inh -103*, KB-V1 MDR tox inactive, KB-3-1 tox inactive and MCF10A rereplic inconclusive.
Cc1cc(C(=O)c2ccc3ccccc3c2)c(C)o1 was read as hERG WT inh -3, SW480 rerep -19%, KCNH2 3.1 inh 15, KB-V1 MDR tox inactive, KB-3-1 tox inactive and MCF10A rereplic 0%.
`CC(C)(C)NC(=S)Nc1ccc(Nc2ccccc2)cc1` gave hERG WT inh 10, SW480 rerep 14%, KCNH2 3.1 inh -7, KB-V1 MDR tox 16µM*, KB-3-1 tox inconclusive and MCF10A rereplic -4%.
For CN(C)S(=O)(=O)Oc1ccsc1C(=O)Nc1ccc(Cl)c(Cl)c1 the results were hERG WT inh -23, SW480 rerep 10%, KCNH2 3.1 inh -8, KB-V1 MDR tox inconclusive, KB-3-1 tox inactive and MCF10A rereplic inconclusive.
For O=C(C[n+]1cccc(I)c1)c1ccc(F)cc1 the results were KB-V1 MDR tox inactive and KB-3-1 tox inactive.
Screening CC(C)Cc1nnc(NC(=O)CCC(=O)N2CCN(Cc3ccccc3)CC2)s1 returned hERG WT inh 16, SW480 rerep 22%, KCNH2 3.1 inh 4, KB-V1 MDR tox inactive, KB-3-1 tox inactive and MCF10A rereplic 0%.
`O=C(Nc1cnn(Cc2ccc(F)cc2)c1)C(c1ccccc1)c1ccccc1` gave hERG WT inh 0, SW480 rerep -104%, KCNH2 3.1 inh -14, KB-V1 MDR tox 5.2µM*, KB-3-1 tox inconclusive and MCF10A rereplic 0%.
`CCOCC(=O)N1CCN(c2ccc([N+](=O)[O-])cc2)CC1` gave hERG WT inh -95*, SW480 rerep -1%, KCNH2 3.1 inh -73*, KB-V1 MDR tox 18µM*, KB-3-1 tox inactive and MCF10A rereplic 3%.
COc1ccc(Cl)c2sc(NC(=O)C3=COCCO3)nc12 was read as hERG WT inh -4, SW480 rerep 5.2µM*, KCNH2 3.1 inh -9, KB-V1 MDR tox inactive, KB-3-1 tox inactive and MCF10A rereplic -3%.
For CCCc1cc(NCCCCO)n2c(nc3ccccc32)c1C#N the results were hERG WT inh 11, SW480 rerep 20%, KCNH2 3.1 inh -27, KB-V1 MDR tox 23µM*, KB-3-1 tox inactive and MCF10A rereplic 17%.
`O=C(O)CN1C(=O)c2cccc3c(Br)ccc1c23` gave hERG WT inh -18, SW480 rerep -4%, KCNH2 3.1 inh 7, KB-V1 MDR tox inactive, KB-3-1 tox inactive and MCF10A rereplic 2%.
Screening CC(C)OC(=O)C1OC1(C)c1ccccc1 (stereo unspecified) returned hERG WT inh -8, SW480 rerep -3%, KCNH2 3.1 inh -26, KB-V1 MDR tox inactive, KB-3-1 tox inactive and MCF10A rereplic -5%.
`CCN(C(=O)COC(=O)/C=C/c1c(C)nn(Cc2ccc(C)cc2)c1C)C1CCS(=O)(=O)C1` (stereo unspecified) gave hERG WT inh 4, SW480 rerep 16µM*, KCNH2 3.1 inh 18, KB-V1 MDR tox inactive, KB-3-1 tox inactive and MCF10A rereplic -3%[9.22 µM].
For Cc1sc2nc(C)n(/N=C/N(C)C)c(=O)c2c1C the results were hERG WT inh 14, SW480 rerep 15µM*, KCNH2 3.1 inh -10, KB-V1 MDR tox inactive, KB-3-1 tox inactive and MCF10A rereplic 0%.

Bioassay records as filed in PubChem.
